CYP2C19 inhib – inhibitors of human CYP2C19. P33261. CYP2C19 Supersomes, luciferin-H EGE luminescence, 30 min. inhibition, % at 5 µM. 96,000 tested, 21% active. AID 778;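 active means CYP2C19 inhibition above a set limit at 5 µM in the primary screen, cut at about 50% in these data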;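 further: plate controls were negative control wells for no effect and 2.5 mM tranylcypromine positive control for full effect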
CYP2C19 act – activators of human cytochrome P450 2C19. P33261. recombinant CYP2C19, luciferin-H EGE luminescence; active compounds read high; 0 = fully inhibited enzyme, 1 = untreated enzyme. activation factor at 5 µM. 96,000 tested, under 10 active. AID 1025;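 active means activation factor of at least 2 at 5 µM in the primary screen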;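 further: 0 = wells with 2.5 mM tranylcypromine and 1 = vehicle-only wells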
PLAP act – activators of human placental alkaline phosphatase. P05187. purified PLAP enzyme, luminescent substrate read-out; active compounds read high. activation fold at 20 µM. 96,000 tested, 1.2% active. AID 696; in the data active means activation fold above about 2
CYP2C9 activ – activators of human CYP2C9; P11712; recombinant CYP2C9, luciferin-H conversion, luminescence; active compounds read high; factor 1 = untreated enzyme, 0 = blocked; activation factor at 5 µM; 96,000 tested, 1.4% active;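 active means activation factor of 2 or more for CYP2C9 at a 5 µM dose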;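 further: 0 = sulfaphenazole-blocked wells and 1 = vehicle-only wells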
Target sequence (P11712 whole entry, looked up): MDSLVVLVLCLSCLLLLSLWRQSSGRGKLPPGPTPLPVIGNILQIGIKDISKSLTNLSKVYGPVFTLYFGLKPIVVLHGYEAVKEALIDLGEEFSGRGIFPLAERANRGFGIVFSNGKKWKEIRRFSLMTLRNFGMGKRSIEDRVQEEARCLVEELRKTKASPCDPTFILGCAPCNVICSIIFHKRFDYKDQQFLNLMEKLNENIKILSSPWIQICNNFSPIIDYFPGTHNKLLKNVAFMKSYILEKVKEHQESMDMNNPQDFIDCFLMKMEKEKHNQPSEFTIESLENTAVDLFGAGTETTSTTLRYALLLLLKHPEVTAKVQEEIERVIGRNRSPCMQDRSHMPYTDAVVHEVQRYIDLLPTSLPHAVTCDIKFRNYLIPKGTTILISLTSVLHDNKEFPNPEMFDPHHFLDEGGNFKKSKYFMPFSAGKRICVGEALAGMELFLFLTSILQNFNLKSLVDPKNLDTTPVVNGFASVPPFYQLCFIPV
CYP2C9 inh – blocks human cytochrome P450 2C9; P11712; inhibition, % at 5 µM; AID 777; CYP2C9 Supersomes, luciferin-H conversion, luminescence; 96,000 tested, 20% active;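 active means blocking of liver enzyme CYP2C9 beyond about 50% at 5 µM, limit read from the data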
Starred values were filed as active, the others as inactive. Only some compounds are listed: those with a hit (about 31% of all), similar ones and a draw of the others.

SMILES | CYP2C19 inhib | CYP2C19 act | PLAP act | CYP2C9 activ | CYP2C9 inh
CCOC(=O)N1CCN(C(=O)CN(c2cccc(OC)c2)S(C)(=O)=O)CC1 | 20 | 0.8 | 1 | 0.9 | 12
COc1cc(C(Nc2ccccn2)c2ccc3ccc(C)nc3c2O)cc(OC)c1O (stereo not drawn) | 11 | 0.9 | 2* | 0.9 | 12
O=C(Cn1nc(-c2ccccc2)nc1-c1ccccc1)N1CCOCC1 | 8 | 0.9 | 1.2 | 1 | 5
CNC(=O)c1ccc(OCc2ccccc2)c(OC)c1 | 28 | 0.7 | 1.2 | 0.7 | 31
Cc1ccc(CNC(=O)CCC(=O)c2cccs2)cc1 | 85* | 0.1 | 1.1 | 1.3 | -35
O=C(c1ccc(Cl)cc1)c1oc2ccccc2c1CS(=O)c1ccccc1 (stereo not drawn) | 28 | 0.7 | 0.9 | 0.7 | 26
N#Cc1c(N)nc(N2CCCC2)c(C#N)c1-c1ccc(Cl)cc1 | -10 | 1.1 | 0.9 | 1.1 | -9
CCOc1ccc(NC2c3ccccc3C(=O)N2Cc2ccc3c(c2)OCO3)cc1 (stereo not drawn) | 99* | 0 | 1.3 | 0 | 98*
C/C(=N\OC(=O)c1cccc(C(F)(F)F)c1)c1sc(-c2ccccc2)nc1C | -6 | 1.1 | 1.2 | 1.1 | -10
Cc1ccc(-c2nn(CC(N)=O)c(=O)c3ccccc23)cc1S(=O)(=O)N(C)C | -24 | 1.2 | 1.8 | 0.4 | 59*
COc1ccc(CNc2ncnc(N)n2)cc1 | 0 | 1 | 1 | 1 | -3
CC(C)Sc1nnc(Nc2ccccc2)s1 | 69* | 0.3 | 0.8 | 0.4 | 59*
Nc1ccc2c(c1)C(=O)C(=O)c1ccccc1-2 | 98* | 0 | 0.8 | 0.1 | 87*
COC(=O)C1=C(C)Nc2nnnn2C1c1ccco1 (stereo not drawn) | 20 | 0.8 | 1 | 0.6 | 37
CN1CCN(c2ccc([N+](=O)[O-])cc2NC(=O)c2ccccc2Cl)CC1 | 23 | 0.8 | 1 | 1.1 | -10
NCCCCCc1nnc(SCc2ccccc2Cl)o1 | 72* | 0.3 | 1 | 0.8 | 15
O=C(CSc1nc2ccccc2c(=O)n1NC(=O)c1ccccc1)c1ccc(Cl)cc1 | 46 | 0.5 | 1.1 | 0.2 | 78*
CCCc1nc2oc3c(NCC4CCCO4)ncnc3c2c2c1COC(C)(C)C2 (stereo not drawn) | 38 | 0.6 | 1.4 | 0.5 | 52*
COCCNC(=O)COC(=O)/C=C/c1c(C)nn(Cc2ccc(Cl)cc2Cl)c1Cl | 26 | 0.7 | 1.3 | 0.4 | 56*
CCC(C)(C)n1nnnc1C(c1cc2cc(C)cc(C)c2[nH]c1=O)N1CCN(C(=O)c2ccco2)CC1 (stereo not drawn) | 5 | 0.9 | 1.2 | 0.7 | 33
c1ccc(Cc2ccc(OCCn3cncn3)cc2)cc1 | 97* | 0 | 1.3 | 0 | 98*
CSc1ccccc1NC(=O)COc1ccc(S(=O)(=O)N2CCCC2)cc1 | 14 | 0.9 | 0.9 | 0.2 | 80*
O=C(Nc1cnn(Cc2c(Cl)cccc2Cl)c1)C(c1ccccc1)c1ccccc1 | 15 | 0.8 | 0.9 | 0.1 | 87*
CCSc1nc(-c2ccc(OC)cc2)ccc1C#N | 63* | 0.4 | 0.7 | 0.1 | 90*
COc1ccccc1NC(=O)C1=C(C)NC(=O)NC1c1ccc(C)cc1 (stereo not drawn) | 35 | 0.7 | 1 | 0.9 | 5
SMILES | CYP2C19 inhib | CYP2C19 act | PLAP act | CYP2C9 activ | CYP2C9 inh
C(=C\c1ccccc1)/C=N/n1cnnc1 | 84* | 0.2 | 0.9 | 0.7 | 28
COc1ccc(CC(C)N2CCN(c3ccccc3OC)CC2)cc1OC (stereo not drawn) | 9 | 0.9 | 1.5 | 1.3 | -26
Cn1c(=O)c2cc(S(=O)(=O)NCCC(=O)NCC3CCCO3)ccc2n(C)c1=O (stereo not drawn) | 6 | 0.9 | 1 | 0.8 | 15
C=CCn1c2ccccc2c2nnc(SCC(=O)NC(C(=O)OC)C(C)C)nc21 (stereo not drawn) | 100* | 0 | 1.3 | 0.1 | 90*
CN(c1ccc(C(=O)NC2CC2)cc1)S(=O)(=O)c1ccccc1 | 50 | 0.5 | 1.1 | 0.3 | 70*
Cc1nc(C(=O)Nc2ccc(Cl)cc2Cl)nn1-c1cc(OC(C)C)c(Cl)cc1Cl | 4 | 1 | 1.2 | 0.4 | 58*
COc1ccc(OCC(=O)N2CCN(C(=O)c3cccc4ccccc34)CC2)cc1 | 2 | 1 | 1.4 | 1 | 3
Fc1ccc(Cn2nnnc2CN2CCc3ccccc3C2)cc1 | 58* | 0.4 | 0.9 | 0.5 | 47
O=C(Nc1ccccc1)N(Cc1ccc(Cl)cc1)CC(O)C(F)(F)F (stereo not drawn) | 37 | 0.6 | 0.9 | 0.5 | 53*
COc1ccc(NC(=O)Cc2nnc(SCC(=O)Nc3cc(C)ccc3OC)n2C)cc1 | 95* | 0.1 | 1.1 | 1.2 | -16
Brc1ccc(CSc2ncnc3nc[nH]c23)cc1 | 56* | 0.4 | 1.7 | 0.8 | 19
CC(=O)CSc1nnc(-c2cnccn2)n1-c1ccccc1 | -17 | 1.2 | 1.1 | 1.1 | -14
CCCCCC(=O)Nc1nc(C)c(-c2csc(Nc3cc(OC)ccc3OC)n2)s1 | 19 | 0.8 | 1.2 | 0.4 | 55*
Cc1cc(N2CCC(C(N)=O)CC2)nc(-c2ccccc2)n1 | -6 | 1.1 | 1 | 0.5 | 53*
Brc1ccc(-c2nnc3ccc(N4CCN(c5ccccc5)CC4)nn23)cc1 | 10 | 0.9 | 1 | 0.8 | 25
CCOc1cc(C#N)c(NC(=O)Cn2nnc3ccccc32)cc1OCC | -8 | 1.1 | 0.9 | 0.9 | 12
COc1ccc(/C=N/NC(=O)CSc2nnc(C)n2-c2ccccc2)c(OC)c1OC | 5 | 0.9 | 1.1 | 1.1 | -7
Cc1ccc(C(CC(=O)N2CCCC2)c2ccccc2)c(O)c1C (stereo not drawn) | 96* | 0 | 1.2 | 0 | 96*
C=CCNC(=O)C1CCN(c2nc(C)cc(-c3ccccc3)n2)CC1 | 82* | 0.2 | 1.5 | 0.2 | 77*
CC(C)c1nnc(NC(=O)CSc2ccccc2)s1 | 63* | 0.4 | 0.9 | 0.4 | 62*
CCOC(=O)CSC1=C(C#N)C(c2ccccc2C)C2=C(CCCC2=O)N1 (stereo not drawn) | 50* | 0.5 | 0.8 | 0.2 | 79*
CCCC(=O)Nc1ccc2nc(SCC(=O)Nc3ccc(N4CCOCC4)c(Cl)c3)sc2c1 | 40 | 0.6 | 1.1 | 0.3 | 69*
COc1ccc(N2C(=O)NC3CC2(C)Oc2ccc(Cl)cc23)cc1OC (stereo not drawn) | 27 | 0.7 | 0.9 | 0.6 | 35
COc1ccc(-c2nnc3ccc(SCC(=O)N4CCOCC4)nn23)cc1 | 1 | 1 | 1.1 | 0.8 | 21
O=c1[nH]c2ccccc2n1CCC1CCCCC1 | 93* | 0.1 | 1.3 | 0.4 | 56*
Cc1ccccc1C(=O)Nc1ccc2nc3n(c(=O)c2c1)CCC3 | -14 | 1.1 | 0.9 | 1 | -4
COC(=O)c1ccccc1NC(=S)NC(=O)COc1ccccc1 | 9 | 0.9 | 1.2 | 0.8 | 18
CCCSc1nnc(N2C(=O)CC(c3ccsc3)C3=C2CCCC3=O)s1 (stereo not drawn) | 31 | 0.7 | 1 | 0.8 | 23
O=C1OC(N2CCN(C(=O)C3CCCO3)CC2)c2ccccc21 (stereo not drawn) | -12 | 1.1 | 0.9 | 1.1 | -10
O=C(C1CCN(C2CC(=O)N(c3cccc(Cl)c3)C2=O)CC1)N1CCCC1 (stereo not drawn) | -21 | 1.2 | 1.4 | 1.2 | -16

Compound activity from PubChem BioAssay.
